From PubChem
The list is not random: actives were taken first. Their share in the collection is about 4%.
PAX8 inh HTS: inhibitors of PAX8-driven TPO luciferase reporter, primary screen, RMG-I cells, single concentration | inhibition, % at 12.6 µM | 1.2% of 360,000 active | SteadyGlo, 24 h;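 active means mean replicate inhibition at least 60% with every replicate also reaching 60%; inconclusive means only one of the two criteria is met; inactive means mean below 60% and not all replicates reaching 60%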;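 further: luciferase light reporting Pax8 driven TPO promoter activity; plate controls were median of neutral control wells for no effect and mitoxantrone controls for full effect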
Mdm2-MdmX inh: inhibitors of human Mdm2-MdmX association, primary screen, cell-based, luminescence, split luciferase, SaOS-2, uHTS; 3% of 330,000 active; SaOS-2 split-luciferase Mdm2/MdmX complementation; inhibition, % at 8 µM; Protein Mdm4 (Homo sapiens) + E3 ubiquitin-protein ligase Mdm2 (Homo sapiens), …; AID 485346, 2010;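 active means inhibition of at least 50% at 8 µM in the primary screen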
Target sequence (O15151 whole entry, looked up): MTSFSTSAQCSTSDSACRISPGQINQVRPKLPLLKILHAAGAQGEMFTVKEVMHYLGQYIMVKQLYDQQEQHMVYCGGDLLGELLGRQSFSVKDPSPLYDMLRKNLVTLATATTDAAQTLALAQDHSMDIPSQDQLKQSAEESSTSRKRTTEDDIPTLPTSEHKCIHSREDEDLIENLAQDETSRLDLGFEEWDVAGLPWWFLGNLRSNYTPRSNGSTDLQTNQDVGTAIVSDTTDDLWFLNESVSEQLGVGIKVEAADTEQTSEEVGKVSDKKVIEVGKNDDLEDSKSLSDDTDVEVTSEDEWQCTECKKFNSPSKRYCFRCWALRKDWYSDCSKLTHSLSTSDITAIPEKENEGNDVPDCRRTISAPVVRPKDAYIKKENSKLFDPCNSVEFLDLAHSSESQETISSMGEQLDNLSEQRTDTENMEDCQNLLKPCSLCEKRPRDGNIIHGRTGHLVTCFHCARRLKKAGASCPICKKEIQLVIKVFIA
Target sequence (Q00987 whole entry, looked up): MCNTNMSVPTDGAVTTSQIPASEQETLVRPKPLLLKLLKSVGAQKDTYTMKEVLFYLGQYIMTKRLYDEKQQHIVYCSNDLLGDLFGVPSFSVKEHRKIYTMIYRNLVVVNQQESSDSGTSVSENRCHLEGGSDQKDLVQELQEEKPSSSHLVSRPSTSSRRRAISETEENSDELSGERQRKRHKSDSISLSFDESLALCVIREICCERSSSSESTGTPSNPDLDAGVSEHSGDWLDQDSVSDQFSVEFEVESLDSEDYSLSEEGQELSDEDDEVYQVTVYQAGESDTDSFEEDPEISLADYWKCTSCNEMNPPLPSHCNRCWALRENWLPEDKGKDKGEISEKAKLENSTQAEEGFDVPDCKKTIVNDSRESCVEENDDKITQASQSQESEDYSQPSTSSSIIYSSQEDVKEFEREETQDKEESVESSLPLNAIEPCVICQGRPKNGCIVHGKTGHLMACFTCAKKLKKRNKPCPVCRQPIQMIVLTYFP
Beta apoptosis: inhibitors of cytokine-induced beta cell apoptosis, primary screen, luminescence | AID 435005, 2010 | protection from apoptosis, % (concentration not given with the values) | 0.8% of 300,000 active | INS-1E cytokine-induced death, ATP luminescence, 48 h; percent of positive-control rescue, neutral wells zero;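 active means Every replicate reaches about 75%, or at least half do and their mean reaches it too, limit read from the data; inconclusive means At least half of replicates reach the limit but their mean does not; inactive means Under half of replicates reach the limit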;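 further: 0% = cytokine-treated negative control wells and 100% = positive control rescue; higher means more ATP so stronger rescue from cytokine killing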
Gli-Sufu block: Gli-Sufu pathway antagonists, primary screen, luciferase luminescence, Sufu-KO-LIGHT cells, uHTS. Sufu-KO-LIGHT fibroblasts, Gli luciferase reporter luminescence. inhibition, % at 5 µM. 0.74% of 340,000 active;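 active means inhibition above about 55%, limit read from the data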;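 further: 0% = DMSO-treated cells and 100% = wells with medium but no cells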
Shn3 3UTR inh: reduction of Shn3 3'UTR firefly luciferase signal, primary screen, Schnurri-3 inhibitor project, cell-based, Clone20 osteoblasts, set 2 | 0.52% of 360,000 active | Clone20 osteoblast Shn3 3'UTR firefly luciferase, 24 h | inhibition, % at 12.5 µM;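 active means mean inhibition of at least 75% with every replicate also reaching 75%; inconclusive means mean inhibition at least 75% but some replicate below; inactive means mean inhibition below 75%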;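 further: 0% = median of neutral control wells and 100% = pilot-screen positive control compound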
CSC inhib: cancer stem cell viability inhibitors, primary screen, luminescence; cancer stem cell-like cells viability; inhibition, % at 7.5 µM; 1.1% of 300,000 active; AID 2717, 2010; in the data active means inhibition above about 75%; inconclusive means no clear call, values can overlap the other calls; tested in HMLE shEcad cells
Mdm2-MdmX conf: Mdm2-MdmX complex disruptors, retested hits, confirmation, luminescence, single concentration; shares compounds with Mdm2-MdmX inh; Mdm2-MdmX binding, luminescent assay; inhibition, % at 8 µM; 55% of 10,000 active; AID 489028, 2010; in the data active means inhibition above about 40%
FLuc counter: full-length luciferase signal inhibition, confirmation, counter-screen for Mdm2/MdmX interaction inhibitor project, cell-based, single concentration, SaOS-2; inhibition, % at 8 µM; 77% of 6,200 active; SaOS-2 full-length luciferase counterscreen, luminescence; shares compounds with Mdm2-MdmX inh;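 active means mean inhibition at 8 µM reaching about 37%, which flags the compound as non-specific, limit read from the data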;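 further: p53-null SaOS-2 cells with luciferase driven by a doxycycline-inducible promoter; compound on cells about two nights before reading with doxycycline added after day one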
The depositor's hits bear a star; ? = inconclusive; . = no result given.

SMILES	PAX8 inh HTS	Mdm2-MdmX inh	Beta apoptosis	Gli-Sufu block	Shn3 3UTR inh	CSC inhib	Mdm2-MdmX conf	FLuc counter
COc1cc(C)c(C(=O)CC(=O)c2c(C)cc(OC)cc2C)c(C)c1	17	51*	75*	3	84	132*	16	.
O=C(Nc1ccc(Br)c(C(F)(F)F)c1)c1ccc(C(F)(F)F)cc1	4	96*	74*	-11	-13	110*	59*	29
Oc1ccc(-c2csc(Nc3ncccn3)n2)c(O)c1	-180	-56	.	-78	-68	-2	.	.
CC(C)(CO)NCc1c(OCc2ccc(Cl)cc2)ccc2ccccc12	34	55*	11	16	17	24	29	.
COc1cccc2sc(N(CCCN(C)C)C(=O)c3ccc(S(=O)(=O)N4CCCc5ccccc54)cc3)nc12	.	80*	9	44	-12	23	28	.
O[C@@H]1[C@@H](O)C=C2CCN3Cc4cc5c(cc4[C@H]1C23)OCO5 (stereo partly specified)	102*	84*	36	69*	20	6	76*	101*
Cc1ccc(-n2cccc2C(=S)N=P(N(C)C)(N(C)C)N(C)C)cc1	.	72*	102*	26	29	-3	50*	51*
O=C(C[C@@H]1CC[C@@H]2[C@H](COC[C@H](O)CN2C(=O)Nc2ccc(C(F)(F)F)cc2)O1)NC1Cc2ccccc2C1	-2	.	.	.	.	.	.	.
COc1ccc(-c2coc3c(C(=O)NCc4ccc(F)c(F)c4)cccc23)c(C)c1	-3	.	.	.	58	.	.	.
CCOC(=O)C1CCCN(C(c2ccccn2)c2c(C)[nH]c3ccccc23)C1 (stereo unspecified)	23	53*	-8	-11	8	1	4	.
CCOC(=O)N1CCN(c2c(F)cc3[nH]c(=S)[nH]c3c2Br)CC1	.	61*	14	-10	-28	.	58*	47*
O=C1C(c2ccccc2)=[N+]([O-])c2ccccc21	4	93*	47	2	57	82*	19	.
CC1CN(S(=O)(=O)c2cccc(C(=O)NCCCn3ccnc3)c2)CC(C)O1 (stereo unspecified)	-11	5	-3	-6	-4	-12	.	.
CN1CCN(C(c2ccc(Cl)cc2)c2cc(Cl)c3cccnc3c2O)CC1 (stereo unspecified)	54	73*	68	4	77	-16	72*	38*
Cn1nc(C(F)(F)F)c(/C=N/OC(=O)c2ccccc2Cl)c1SCc1ccccc1Cl	.	55*	-13	22	70	50	15	.
C[C@H](CO)N1C[C@H](C)[C@H](CN(C)C(=O)c2ccccc2)OCCCC[C@H](C)Oc2ccc(NS(=O)(=O)c3cccs3)cc2C1=O	2	.	.	.	.	.	.	.
O=C(C[C@H]1C[C@H]2c3cc(NC(=O)NC4CCCCC4)ccc3O[C@H]2[C@@H](CO)O1)NCCc1ccccc1	8	.	.	.	.	.	.	.
CCC(=O)N1c2ccccc2C(N(C(C)=O)c2ccccc2)CC1C (stereo unspecified)	3	54*	.	22	-21	-17	24	.
CCOc1cc(C(=O)O/N=C(\N)c2ccc([N+](=O)[O-])cc2)cc(OCC)c1OCC	-11	67*	0	-3	-3	-12	46*	92*
C#Cc1ccc([C@@H]2C=C(C(=O)N3CCN(Cc4ccccc4)CC3)O[C@H](OCCCCO)C2)cc1	.	57*	124*	.	93*	2	77*	37*
O=C(Nc1ccc(SC(F)F)cc1)C12CCC(CC1)C2	-61	-63	4	-30	-7	2	.	.
Nc1c(C(=O)Nc2ccc(Cl)c(C(=O)O)c2)sc2nc3c(cc12)CCCC3	9	22	-8	14	-84	5	.	.
COc1ccc(OC)c(Nc2nc(-c3c(C)nc4ncccn34)cs2)c1	-12	76*	3	38	8	-2	34	85*
O=C(C[C@H]1CC[C@H](NC(=O)Nc2cccc(F)c2)[C@H](CO)O1)NCC1CC1	11	.	.	.	.	.	.	.
COc1ccc(NC(=O)NC2CCCc3ccccc32)cc1OC (stereo unspecified)	27	10	5	2	12	1	.	.
SMILES	PAX8 inh HTS	Mdm2-MdmX inh	Beta apoptosis	Gli-Sufu block	Shn3 3UTR inh	CSC inhib	Mdm2-MdmX conf	FLuc counter
O=C1c2cccc(O)c2C(=O)c2c(O)cccc21	.	23	.	.	.	5	.	.
COc1ccc(S(=O)(=O)Nc2ccc3c(c2)C(=O)N([C@H](C)CO)C[C@@H](C)[C@H](CN(C)C(=O)C2CCCCC2)OCCCC[C@@H](C)O3)cc1	33	.	.	.	.	.	.	.
CCOC(=O)c1[nH]c2ccc(C)cc2c1N	.	-74	-4	-67	-64	-15	.	.
CC(=O)c1ccc(NC(=O)c2ccc(NC(=O)c3ccco3)cc2)cc1	.	71*	-2	-5	-1	-4	13	.
Cc1cc(C(=O)NCCN2CCN(c3cccc(Cl)c3)CC2)n(-c2ccccc2)n1	36	53*	.	-11	12	58	59*	62*
C[C@@H]1CN([C@@H](C)CO)S(=O)(=O)c2ccc(-c3ccc(C#N)cc3)cc2O[C@H]1CN(C)Cc1cccc(F)c1	57	.	.	.	.	.	.	.
Cc1nc(Nc2nc(-c3ccccc3)cc(=O)[nH]2)nc2ccccc12	.	68*	3	-19	-20	.	45*	70*
Cc1cc(C)cc(NC(=O)NCC2CCN(Cc3cc(C)ccc3C)CC2)c1	-17	50*	1	5	3	2	36	.
C#CCOCCOCCOCCNc1nc(N2CCN(C(=O)CCCCCCCCCCNC(=O)[C@H](CCCCN)n3cc(C[C@@H](C)CC)nn3)CC2)nc(N2CCN(C(=O)CCCCCCCCCCNC(=O)[C@@H]([C@H](C)O)n3cc(C)nn3)CC2)n1	.	97*	99*	11	96*	19	97*	7
CN1CCN(CC(=O)N2CCn3c4c(c5cc(C6CCCCC6)ccc53)CCCC42)CC1 (stereo unspecified)	.	98*	19	7	47	46	73*	52*
O=C(NCCCN1CCCC1)c1ccc2c(c1)N(Cc1ccccc1F)C(=O)c1ccccc1S2=O (stereo unspecified)	-3	5	-7	3	2	12	.	.
COc1ccc(NC(=O)Nc2ccc3c(c2)CC(=O)N([C@@H](C)CO)C[C@H](C)[C@@H](CN(C)C(=O)Nc2cccc4ccccc24)O3)cc1	4	.	.	.	.	.	.	.
CC(SC1=NCCS1)C(=O)Nc1nnc(-c2ccc(Br)cc2)s1 (stereo unspecified)	-56	52*	-5	4	-20	56	19	.
